Results from PubChem BioAssay AID488890 (Southern Research Specialized Biocontainment Screening …, 2010).
Hit rate of the full screen: of about 320,000 compounds, about 1,300 (0.41%) were called active. Roughly 3% stayed inconclusive and do not appear here. No rule for the calls is given here. Not all results are given here. Results with a measured potency or affinity are listed apart.

Assay: growth inhibition of non-replicating M. tuberculosis (AID 488890);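 also: plate controls were DMSO cells for no effect and high antibiotic wells for full effect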
Conditions: Mycobacterium tuberculosis non-replicating, at 25 µM, stronger effect = higher value

SMILES	inhibition [%]
O=C(CC1CCCCC1)NCc1ccc(Cl)cc1	11
O=C(NCCCCNC(=O)c1cccs1)c1cccs1	-0.35
O=C(NCc1cccs1)C12CC3CC(CC(C3)C1)C2	26.9
O=C(NCc1cccs1)C1CC1	-9.67
O=C(NCc1cccs1)C1CCCCC1	54
O=C(CC1CCCCC1)NCc1ccccc1Cl	33
O=C(NCCCNC(=O)c1cccs1)c1cccs1	-16.1
O=C(CCCCC(=O)NCc1cccs1)NCc1cccs1	1.23
COc1ccc(C(CNC(=O)c2ccccc2SC)N(C)C)cc1 (stereo unspecified)	-4.14
CCCCN(C(=O)CSc1nnc(-c2ccccc2)n1C)c1c(N)n(Cc2ccccc2)c(=O)[nH]c1=O	8.96
Cc1nc2sc(C)c(C)c2c(=O)[nH]1	3.35
COc1cc(CN2CCNCC2)cc(OC)c1OC	-14.6
COC(=O)c1ccc(NC(=O)COc2ccc(S(=O)(=O)NC(C)(C)C)cc2)cc1	-11.9
CC(NC(=O)CN1C(=O)NC2(CCc3ccccc32)C1=O)c1ccccc1 (stereo unspecified)	15.4
CNNC(=S)Nc1ccc(Cl)cc1	-0.3
Cc1nnc(NC(=O)CSc2n[nH]c(-c3ccccc3C)n2)s1	5.17
CC(=O)Nc1cccc(NC(=O)c2ccc(Br)cc2)c1	-8.54
CC(=O)/C(=N/Nc1ccccc1C)N1CCOCC1	9.51
O=C(CCC1CCCC1)Nc1ccc([N+](=O)[O-])cn1	67.7
O=C(O)CCC(=O)Nc1ccc(Br)cn1	-12.1
O=C(CC1CCCCC1)NCc1ccc(F)cc1	55.7
O=C(CC1CCCCC1)NCc1ccccn1	69.6
O=C(CCC1CCCCC1)NCc1ccccn1	79.4
O=C(CCC1CCCCC1)NCc1ccncc1	29

SMILES	inhibition [%]
O=C(CN1C(=O)NC2(CCCc3ccccc32)C1=O)N1CCCCC1 (stereo unspecified)	6.72
Nc1ccc(Br)cc1C(=O)c1ccccc1	53.2
CCN(CC(=O)Nc1c(F)cccc1F)C(=O)CCCc1c[nH]c2ccccc12	-0.99
COc1cc(C(=O)OCC2CC(c3ccccc3)=NO2)cc(OC)c1OC (stereo unspecified)	3.53
CCOC(=O)c1cc(-c2ccccc2)n(CC2CC(c3ccc(OC)cc3)=NO2)n1 (stereo unspecified)	0.81
CC(=O)c1cc(NC(=O)c2ccccc2)c(=O)oc1C	54.9
Cc1oc(=O)c(NC(=O)c2ccccc2)cc1C(N)=O	-8.22
N/C(=N\OC(=O)c1ccc2ccccc2c1)c1ccccn1	15.8
COc1cccc(NC(=O)C(C)N2C(=O)c3ccccc3S2(=O)=O)c1 (stereo unspecified)	-2.17
COc1ccc(-c2c([C@H]3[C@H]4C=CC[C@@H](C)[C@@H]4C(=O)N3Cc3ccccc3)ccc3ccccc23)cc1OC	60.8
Cc1cc(N/N=C/c2ccc(F)cc2)nc(NCc2ccccc2)n1	60.8
COc1ccc(/C=N/Nc2cc(C)nc(N3CCOCC3)n2)cc1	-21.2
COc1ccc(/C=N/Nc2cc(C)nc(N)n2)cc1	27.6
Cc1ccc(/C=N/Nc2cc(C)nc(N3CCOCC3)n2)cc1	5.46
O=C(O)CC(NC(=O)c1cccc(F)c1)c1ccc(OC2CCCC2)cc1 (stereo unspecified)	-8.15
CCCCC(=O)Nc1ccc(C(=O)c2ccccc2)cc1	-5.55
CCn1cc(CNC(=S)Nc2cccc(Cl)c2C)cn1	72.5
C/C=C\C(=O)Nc1cccc(C2=NOC3(C2)C[C@@H](C(N)=O)N(C(=O)C2(C)CC2)C3)c1 (stereo partly specified)	2.93
CC(=O)Nc1ccc(NC(=O)CN(C)S(=O)(=O)c2ccc3nc(C)sc3c2)cc1	6.18
COc1ccc(OC)c2sc(NC(=O)CCSc3ccccc3)nc12	14.7
CCC(=O)Nc1nc2c(OC)ccc(C)c2s1	-15
COc1ccc(CNC(=O)C(=O)NCC2OCCN2S(=O)(=O)c2ccc3c(c2)OCCO3)cc1 (stereo unspecified)	-1.2
CCOc1ccc(NC(=O)CCNS(=O)(=O)c2ccc3c(c2)CC(C)N3C(C)=O)cc1 (stereo unspecified)	-1.02
CCOC(=O)C1CCN(Cc2ccc(OCc3ccccc3)c(OC)c2)CC1	6.11

SMILES	inhibition [%]
CC1=CN2C(=N)/C(=C/c3ccc(Sc4ccc(C)cc4)o3)C(=O)N=C2S1	-10.5
CCN1C(=O)N/C(=C/c2ccc(Sc3ccc(C)cc3)o2)C1=O	39.1
O=C1NN(c2ccccc2)C(=O)/C1=C/c1ccc(-c2ccc(C(=O)O)cc2)o1	37.2
Cc1ccc(N2NC(=O)/C(=C/c3ccc(-c4ccc(Cl)c(C(=O)O)c4)o3)C2=O)cc1	26.2
CC(NC(=O)COc1ccc(Br)cc1)C1CCCO1 (stereo unspecified)	0.437
COc1ccc(CCC(=O)NC(C)C2CCCO2)cc1 (stereo unspecified)	-3.51
CC(C)C(C)NC(=O)COc1ccc(-c2ccccc2)cc1 (stereo unspecified)	-4.32
CCN(CC)C(=O)COc1ccc(-c2ccccc2)cc1	37.2
CCC(CC)n1[nH]c(=O)c2c(C)cc(C)nc21	-4.61
CCCc1nc(SCC(=O)NC2CC2)c2c(C)c(C)sc2n1	6
CC[C@@]12C(=O)N(c3cccc(Br)c3)C(=O)N1[C@H](c1cccc(C)c1)[C@@H]1C(=O)N(Cc3ccccc3)C(=O)[C@@H]12	23.5
O=C(c1ncc[nH]1)c1cccs1	-0.79
CCOC(=O)C1CCCN(Cc2ccccc2Cl)C1 (stereo unspecified)	21.6
CC(NCc1cccc(OCc2ccccc2)c1)C(O)c1ccccc1 (stereo unspecified)	63.5
CC(NCc1ccc(Cl)cc1)C(O)c1ccccc1 (stereo unspecified)	12.6
Cn1c(Cc2ccccc2)nnc1SCc1ccc(C(=O)O)cc1	-12
CCOC(=O)c1c(C)n(OC)c2ccc3c(no[n+]3[O-])c12	-0.23
COn1c2c(c3c4no[n+]([O-])c4ccc31)CCCC2	-5.21
CCCCC(=O)Nc1c2c(nn1-c1cccc(C)c1C)CS(=O)(=O)C2	-2.3
COc1cc(C(=O)NCc2ccccn2)ccc1OCc1c(C)noc1C	-3.19
O=C1N(CCCCN2C(=O)C3(OCCO3)c3ccccc32)c2ccccc2C12OCCO2	5.68
O=C1N(CCCN2C(=O)C3(OCCO3)c3ccccc32)c2ccccc2C12OCCO2	0.91
C=CCN1C(=O)C2(OCCCO2)c2ccccc21	11.8
C=CCN1C(=O)C2(NC(=O)c3ccccc3N2)c2ccccc21 (stereo unspecified)	-5.15

SMILES	inhibition [%]
COc1ccccc1C(=O)N1CCN(C2CCN(Cc3ccccc3)CC2)CC1	-21.9
COc1ccc(OC(C)C(=O)NC(C)c2ccccc2)cc1 (stereo unspecified)	-7.62
O=C1CCCC(O)=C1C=Nc1cccc(C(F)(F)F)c1	-1.35
O=C1CCCC(O)=C1C=Nc1ccc(O)cc1	17.3
CC(C)CN(C(=O)COC(=O)c1ccccn1)c1c(N)n(Cc2ccccc2)c(=O)[nH]c1=O	-2.29
CCOC(=O)C1=NN(c2ccccc2)C(c2ccccc2)CC1=O (stereo unspecified)	12.4
C=CCOc1ccc(C2CC(C)=NN2c2ccccc2)cc1 (stereo unspecified)	35.9
Cc1ccc(C)c(S(=O)(=O)N2CCN(C(=O)CCC(=O)NCc3ccc(Cl)cc3)CC2)c1	6.7
NC(=O)c1ccc(NC(=O)COC(=O)C2CC(=O)N(Cc3ccccc3)C2)cc1 (stereo unspecified)	-1.36
Cc1nn2c(NCCCN(C)C)c3c(nc2c1-c1ccccc1)CCCC3	73.4
Cc1nn2c(NCCCN(C)C)c3c(nc2c1-c1ccccc1)CCC3	-10.7
CCO/C=C1/C(=O)N(C(C)=O)c2ccccc21	-5.81
Fc1ccc(-c2nnc(-c3ccc(Cl)cc3)o2)cc1	72.1
COc1ccc(-c2nnc(-c3ccc(F)cc3)o2)cc1	76.7
c1ccc(-c2nnc(-c3ccccc3)o2)cc1	66.5
Cc1ccc(-c2nnc(-c3ccccc3Br)o2)cc1	78.7
Cc1cccc(-c2nnc(-c3ccccc3)o2)c1	79.9
CN(C)c1ccc(-c2nnc(-c3cccs3)o2)cc1	48.7
COc1ccc(-c2nnc(-c3cccs3)o2)cc1OC	60.7
COc1ccccc1-c1nnc(-c2ccc(N3CCOCC3)cc2)o1	18.5
Cc1cc(=O)oc2ccc(OC(C)C(=O)O)cc12 (stereo unspecified)	-4.21
Cn1cc(C(=O)C(=O)N2CCCC2)c2ccccc21	-3.83
Cc1nc(N/N=C/c2ccccc2)nc(N(C)c2ccccc2)c1[N+](=O)[O-]	-0.99
CC(=O)Nc1ccc(Nc2nc(C)c([N+](=O)[O-])c(N(C)c3ccccc3)n2)cc1	71.5

SMILES	inhibition [%]
CC(=O)c1cccc(OCc2cc(C(=O)NCc3nc(C)c(C)s3)no2)c1	-3.04
COc1ccc(NC(=O)COc2ccc(C(=O)NCc3cccnc3)cc2OC)cc1	10.8
O=C(O)c1c2c(nc3ccccc13)-c1ccccc1CC2	-7.78
O=C(OCC(=O)N1CCCC1)c1cnc(Cl)c(Cl)c1	7.3
O=C(OCC(=O)N1CCN(c2ccccc2)CC1)c1ccccn1	-2.7
O=C(OCC(=O)N1CCN(c2ccccc2)CC1)c1ccc(Cl)nc1	60.4
O=C(OCC(=O)N1CCCCC1)c1ccc2ccccc2n1	50
Clc1ccc(N2CCN(c3ccnc(Cl)n3)CC2)cc1	53
COCCCNC(=O)c1c(N)n(-c2ccc3c(c2)OCO3)c2nc3ccccc3nc12	-12.5
O=C(NC1CCCCC1)c1cc(-c2ccc(Cl)cc2)on1	-0.38
O=C(Nc1ccccc1)c1cccc2c(Br)cccc12	-8.76
CCc1ccc(/C(C)=N/NC(=O)c2ccccn2)cc1	27
Cc1ccc(N=CC2=C(O)CC(c3ccccc3Cl)CC2=O)cc1 (stereo unspecified)	2.23
O=C(Nc1ccc(Br)cc1F)c1sccc1-n1cccc1	0.35
COc1ccccc1C(=O)Nc1c2c(nn1-c1ccc([N+](=O)[O-])cc1)CS(=O)(=O)C2	-26.7
CC(=O)Oc1ccc([C@@H]2COc3c(ccc4c3C=CC(C)(C)O4)C2)c(OC(C)=O)c1	-2.73
COc1cc(/C=C2/C(=N)N3OC(C)=CC3=NC2=O)ccc1OCCOc1ccc(C)cc1	-6.61
CC(=O)Nc1ccc(OCCOc2ccc(/C=C3/C(=N)N4C=CSC4=NC3=O)cc2)cc1	2.76
CC1=CC2=NC(=O)/C(=C/c3cccs3)C(=N)N2O1	-5.09
COc1cc(/C=C2\C(=N)N3N=CSC3=NC2=O)cc(Br)c1OC(=O)c1ccco1	-3.1
